PubChem BioAssay (NCI)
About 83,000 compounds went through this panel and 20% of them were active in at least one assay; those are over-represented in the sample as a whole.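 Interpretation: 100, growth as untreated; towards 0, rising growth inhibition; 0, no net growth; 0 to -100, cell death. Compounds scoring below 10 were considered active.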 Values without a mark were called inactive. Calls of active or inactive are those of the source.

What follows are compounds tested on MDA-MB-468 breast (assay: NCI-60 one-dose screen, 48 h (100 = growth as untreated, 0 = no growth, -100 = all killed)). Conditions: 10 µM unless noted.

Compound	growth
Cc1cccc(N=Nc2cccc(C)c2)c1	108%
Cc1ccc(/C=C(\C#N)c2cc3ccccc3n2C)cc1	23.6%
Cc1ccc(-n2cc(-c3ccccc3)c3c2N=NN2CCN=C32)cc1	103%
NC(=O)c1cccc(-n2ccc3cc(NC(=O)c4ccc(N5CCOCC5)c(C(F)(F)F)c4)ccc32)n1	75.7%
O=S(=O)(NCCNc1nccc(-c2c(-c3cccc(O)c3)nc3occn23)n1)c1ccc(Cl)cc1	97.9%
Oc1ccc(N=Nc2ccc(Br)cc2)c(O)c1	15.4%
O=C1NCCc2c1noc2-c1ccccc1	99.2%
S=c1sc2ccccc2n1CN1CCCCC1	108%
CN1CCCc2cc(/C=C3\SC(=S)N(C(Cc4ccc(O)cc4)C(=O)O)C3=O)ccc21 (stereo not given)	93.6%
COC12CC(=O)C(C(C)=O)=C(O)C1(C)c1c(O)c(C)c(O)c(C(C)=O)c1O2 (stereo not given)	68.9%
Cc1oc(-c2ccc(Cl)cc2Cl)cc1C(=O)Nc1nccs1	94.4%
O=C(O)c1ccc(-n2cc(CNc3ccc(C(F)(F)F)cc3)c(-c3ccccc3)n2)cc1	102%
Cc1cc(NCc2cc(Nc3ccnc4cc(Cl)ccc34)ccc2F)nc(N2CCN(C)CC2)n1	-45.9% (active)
COc1cc(-c2csc(NC(=O)c3cc(F)cc(C(F)(F)F)c3)n2)cc(OC)c1OC	-1.52% (active)
N=C(N)c1ccc(-c2ccc(-c3cc(Cl)cc(Cl)c3)s2)s1	-63.4% (active)
O=C1NC(=O)c2ncccc21	93.8%
COc1ccc(/C=C(/c2ccccc2)[N+](=O)[O-])c(OC)c1	-56.5% (active)
Cn1cnc([N+](=O)[O-])c1S(=O)(=O)Oc1cccc2ccccc12	58.9%
CC(=O)c1ccc(Nc2nc(SCC(C)C)nc(-c3ccc(F)cc3)c2C#N)cc1	118%
O=C(C(=O)N1CCOCC1)c1ccc(OC2OC(CO)C(O)C(O)C2O)cc1 (stereo not given)	105%

Compound	growth
Cn1c(=O)c2c(nc(NC3=NS(=O)(=O)c4ccccc43)n2CC(=O)N2CCc3ccccc32)n(C)c1=O	102%
NS(=O)(=O)c1ccc(-n2nc(-c3ccccc3)ccc2=O)cc1	104%
O=C(Nc1ccc(Cl)cc1)Nc1ccc(Nc2nncc3ccccc23)cc1	0.165% (active)
N#Cc1c(-c2ccccc2)cc(-c2ccccc2)n(CCCC(=O)O)c1=O	-27.1% (active)
C=C(C)[C@@H]1CC[C@]2(C(=O)NC3CCCCC3)CC[C@]3(C)[C@H](CC[C@@H]4[C@@]5(C)CC[C@H](N)C(C)(C)[C@@H]5CC[C@]43C)[C@@H]12	103%
COC1=CC(c2ccc[nH]2)=N/C1=C\c1[nH]c(C)c(CC(=O)NCc2ccccc2)c1C	27.3%
O=C(CCCCC[P+](c1ccccc1)(c1ccccc1)c1ccccc1)NC(COC(=O)C(Cl)Cl)(COC(=O)C(Cl)Cl)COC(=O)C(Cl)Cl	84.4%
c1cncc(-c2cn3nc(-c4c[nH]c5ccccc45)sc3n2)c1	-9.26% (active)
Cc1cn(-c2cc(C(=O)Nc3cccc(-n4ccc5c(NC(=O)c6ccccc6)nccc54)c3)cc(C(F)(F)F)c2)cn1	-9.97% (active)
CC(C)c1ccc(NC(=O)Cc2ccc(Nc3ncnc4cc(-c5cnn(CCN(C)C)c5)ccc34)cc2)cc1	-86.9% [30 µM] (active)
Cc1[nH]n(-c2cccc(Cl)c2)c(=O)c1/C=C1\C=c2ccccc2=CC1=O	34.5%
COc1ccc(Cn2cc3c(c2-c2ccccc2)CCc2cncnc2-3)cc1	32.5%
CCCCCN1C=C/C(=C\C(=O)N(C)c2ccc(Br)cc2)c2ccccc21	73.8%
CN(C)CCN1C(=O)c2cccc3c(-c4ccc(-c5nc6c7ccccc7c7ccccc7c6[nH]5)cc4)ccc(c23)C1=O	108%
COc1ccc2nc(-c3ccc(OC)c(OC)c3)cc(-c3nnc(SCC(=O)Nc4ccc(C(C)=O)cc4)o3)c2c1	103%
CNCc1ccccc1CN(CC(=O)Nc1ccc2c(c1)CC1(C2)C(=O)Nc2ncccc21)C(=O)C(C)(C)C (stereo not given)	107%
O=C(CN1C(=O)NC2NC(=O)NC21)N/N=C/c1ccccc1[N+](=O)[O-] (stereo not given)	98.5%
CC[C@@H](C(=O)[C@H](C)[C@H](O)[C@@H](C)[C@H]1O[C@H]([C@@H](CC)C(=O)N(CC)CC)CC[C@H]1C)C1O[C@]2(C=C[C@@H](O)[C@]3(CC[C@@](C)([C@H]4CC[C@](O)(CC)[C@H](C)O4)O3)O2)[C@H](C)C[C@@H]1C (stereo not given in full)	-18.3% (active)
Cc1cnc(SCc2ccc(Cl)cc2Cl)nc1Nc1ccc(Cl)c(Cl)c1	101%
COc1ccc2c(c1)c(-c1nonc1-c1cn(C)c3ccc(OC)cc13)cn2C	29%
